Experimental data as given in the supplement of paper PMC7595190.

Test system: MV4-11
Assay: CellTox Green cytotoxicity fluorescence relative to DMSO vehicle (fold of vehicle RFU); higher = more cell death (loss of membrane integrity), active = 2 or more
Method: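 Paediatric AML cell lines (MV4-11, CMK, Kasumi-1; 4x10^4 cells/well, 96-well) treated with single compounds from the Selleckchem apoptosis library at 0.01, 0.1 and 1 µM. Cytotoxicity was read with CellTox Green (RFU, Ex 485/Em 520) at 24, 48 and 72 h and normalised to the 0.1% DMSO vehicle. Normalised RFU >= 2 was taken as a successful, cell-killing treatment.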

Row | SMILES | CellTox Green cytotoxicity fluorescence (0.01 µM, 24 h) | CellTox Green cytotoxicity fluorescence (0.01 µM, 48 h) | CellTox Green cytotoxicity fluorescence (0.01 µM, 72 h) | CellTox Green cytotoxicity fluorescence (0.1 µM, 24 h) | CellTox Green cytotoxicity fluorescence (0.1 µM, 48 h) | CellTox Green cytotoxicity fluorescence (0.1 µM, 72 h) | CellTox Green cytotoxicity fluorescence (1 µM, 24 h) | CellTox Green cytotoxicity fluorescence (1 µM, 48 h) | CellTox Green cytotoxicity fluorescence (1 µM, 72 h)
1 | CC[C@@]1(O)C(=O)OCc2c1cc1n(c2=O)Cc2cc3cc(O)ccc3nc2-1 [(S)-10-Hydroxycamptothecin] | 1.01 (inactive) | 1.35 (inactive) | 1.89 (inactive) | 1.09 (inactive) | 1.65 (inactive) | 1.93 (inactive) | 1.27 (inactive) | 2.3 (active) | 2.45 (active)
2 | O=C1CCC(N2C(=O)c3ccccc3C2=O)C(=O)N1 (stereo not given) [Thalidomide] | 0.964 (inactive) | 0.959 (inactive) | 0.973 (inactive) | 0.954 (inactive) | 0.962 (inactive) | 0.958 (inactive) | 0.952 (inactive) | 0.965 (inactive) | 1.12 (inactive)
3 | COc1cccc(-n2c(=O)[nH]c3cc(Cl)n(-c4ccc(-c5cccc(OC)c5O)cc4)c3c2=O)c1 | 0.975 (inactive) | 0.924 (inactive) | – | 0.975 (inactive) | 0.966 (inactive) | 0.959 (inactive) | 1.01 (inactive) | 1 (inactive) | 1 (inactive)
4 | CN1CCN(Cc2ccc(Nc3ncc(Cl)c(Nc4ccccc4S(=O)(=O)N(C)C)n3)cc2)CC1 | 0.95 (inactive) | 0.961 (inactive) | 0.975 (inactive) | 1.14 (inactive) | 1.93 (inactive) | 2.27 (active) | 1.42 (inactive) | 2.4 (active) | 2.55 (active)
